The results in this text go back to PubChem BioAssay.

A number with no mark means an inactive call. For some of these results: Entries with a potency or affinity are not part of this list. Activity calls are given as the source filed them. Unless noted, no rule for the calls is given here.

Assay [1] can be described thus: antimalarial activity against Dd2 strain (AID 2302;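 active = growth inhibition above 50% at the single 2 µM test dose, taken to imply half-maximal potency below 2 µM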;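 also: 0% = DMSO untreated growth and 100% = chloroquine plus artemisinin killed control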). The note with it: P. falciparum Dd2 in RBCs, LDH growth readout, 72 h; at 2 µM; hits give high values.
Assay [2] can be described thus: human hepatoma cell viability loss – ATP luminescence, cytotoxicity control for P. falciparum antimalarial project, primary screen (AID 2303;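 active = inhibition above 50%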;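 also: 0% = DMSO wells and 100% = digitonin-killed cells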). Conditions: HepG2 viability, 24-48 h, at 10 µM, hits give high values.
For assay [3], the target named is L-lactate dehydrogenase (Plasmodium falciparum (isolate CDC / Honduras)) (UniProt Q27743). Description: PfLDH activity inhibition – cell lysate, 3D7 strain, counter-screen for P. falciparum growth inhibition project (AID 2304).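 Also: 0% = vehicle and 100% = reference inhibitor.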 Conditions: P. falciparum 3D7 crude extract, LDH APAD/NBT absorbance; at 2 µM; hits give high values.
Sequence of L-lactate dehydrogenase (Plasmodium falciparum (isolate CDC / Honduras)) (Q27743 whole entry, looked up): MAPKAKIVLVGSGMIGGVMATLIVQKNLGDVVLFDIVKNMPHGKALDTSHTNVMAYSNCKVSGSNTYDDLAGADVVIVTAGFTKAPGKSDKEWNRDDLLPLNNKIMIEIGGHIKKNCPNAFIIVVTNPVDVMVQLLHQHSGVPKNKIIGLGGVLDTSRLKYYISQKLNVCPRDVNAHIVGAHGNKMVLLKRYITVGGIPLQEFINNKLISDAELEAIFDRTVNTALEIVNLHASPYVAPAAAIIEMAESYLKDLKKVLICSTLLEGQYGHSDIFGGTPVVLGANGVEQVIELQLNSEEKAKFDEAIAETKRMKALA
Assay [4] is described as follows: inhibition of 3D7 malaria parasite growth – strain 3D7 (AID 2306).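 Also: 0% = DMSO wells and 100% = chloroquine plus artemisinin control wells.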 Conditions: P. falciparum 3D7 erythrocytic growth, LDH absorbance, 72 h; at 2 µM; hits give high values.
Assay [5] concerns the target Calcium-dependent protein kinase 1 (Plasmodium falciparum (isolate 3D7)) (UniProt P62344). Description: PfCDPK1 kinase inhibitors, biochemical, TCAMS library (AID 1159585; cut-off not given, nearly all actives have IC50 up to about 0.98 µM;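 also: inhibitors leave more ATP so luminescence rises with inhibition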). The note with it: recombinant PfCDPK1, Kinase-Glo ATP depletion luminescence.
In assay [6] the target is Plasmodium falciparum protein kinase 6 (PK6, PF3D7_1337100) (UniProt Q8IDW1). Description: PfPK6 kinase inhibitors, biochemical, TCAMS library (AID 1159586). The note with it: recombinant PfPK6, Kinase-Glo ATP depletion luminescence.
Sequence of Plasmodium falciparum protein kinase 6 (PK6, PF3D7_1337100) (Q8IDW1 1-305): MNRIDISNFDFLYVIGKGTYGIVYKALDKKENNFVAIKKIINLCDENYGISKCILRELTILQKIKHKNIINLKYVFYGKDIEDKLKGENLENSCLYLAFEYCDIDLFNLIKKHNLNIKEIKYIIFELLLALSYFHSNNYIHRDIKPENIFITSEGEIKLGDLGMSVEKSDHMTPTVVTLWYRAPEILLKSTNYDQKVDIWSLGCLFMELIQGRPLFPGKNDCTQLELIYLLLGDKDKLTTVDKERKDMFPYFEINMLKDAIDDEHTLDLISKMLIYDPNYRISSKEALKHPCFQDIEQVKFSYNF
For assay [7], the target named is Protein kinase 7 (PK7), Plasmodium falciparum 3D7 (PF3D7_0213400) (UniProt Q7YTF7). Description: inhibition of Plasmodium PK7 catalytic activity – biochemical, TCAMS antimalarial set, Kinase-Glo luminescence (AID 1159587). Conditions: recombinant PfPK7, Kinase-Glo ATP depletion luminescence.
Sequence of Protein kinase 7 (PK7), Plasmodium falciparum 3D7 (PF3D7_0213400) (Q7YTF7 1-343): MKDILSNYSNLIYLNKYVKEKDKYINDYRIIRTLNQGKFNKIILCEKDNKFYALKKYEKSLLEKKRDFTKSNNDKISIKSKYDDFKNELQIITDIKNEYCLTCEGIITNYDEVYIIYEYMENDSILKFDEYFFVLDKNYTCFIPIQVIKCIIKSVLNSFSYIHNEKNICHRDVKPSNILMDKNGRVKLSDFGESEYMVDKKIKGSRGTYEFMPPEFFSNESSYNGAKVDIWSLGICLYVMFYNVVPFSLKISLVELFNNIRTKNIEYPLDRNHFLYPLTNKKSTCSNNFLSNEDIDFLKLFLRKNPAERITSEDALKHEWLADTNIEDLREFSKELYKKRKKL
Assay [8] has as its target Calcium-dependent protein kinase 4 (Plasmodium falciparum (isolate 3D7)) (UniProt Q8IBS5). Description: PfCDPK4 kinase inhibitors, biochemical, TCAMS library (AID 1159588; cut-off not given, nearly all actives have IC50 up to about 0.91 µM). The note with it: recombinant PfCDPK4, Kinase-Glo ATP depletion luminescence.

Sequence of Calcium-dependent protein kinase 4 (Plasmodium falciparum (isolate 3D7)) (Q8IBS5 whole entry, looked up): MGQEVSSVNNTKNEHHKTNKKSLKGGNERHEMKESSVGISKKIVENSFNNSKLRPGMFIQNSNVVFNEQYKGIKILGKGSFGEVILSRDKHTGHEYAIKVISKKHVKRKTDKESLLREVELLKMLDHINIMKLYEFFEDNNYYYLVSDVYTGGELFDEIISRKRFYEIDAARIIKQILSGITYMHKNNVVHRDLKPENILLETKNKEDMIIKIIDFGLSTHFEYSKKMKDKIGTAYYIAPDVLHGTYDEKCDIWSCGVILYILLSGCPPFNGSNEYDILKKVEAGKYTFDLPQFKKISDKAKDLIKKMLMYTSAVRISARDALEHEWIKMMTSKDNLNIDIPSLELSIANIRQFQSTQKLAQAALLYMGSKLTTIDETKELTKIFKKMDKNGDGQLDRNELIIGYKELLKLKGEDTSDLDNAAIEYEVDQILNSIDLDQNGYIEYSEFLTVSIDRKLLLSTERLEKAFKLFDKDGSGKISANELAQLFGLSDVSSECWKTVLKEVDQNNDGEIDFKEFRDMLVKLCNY
Sequence of Calcium-dependent protein kinase 1 (Plasmodium falciparum (isolate 3D7)) (P62344 whole entry, looked up): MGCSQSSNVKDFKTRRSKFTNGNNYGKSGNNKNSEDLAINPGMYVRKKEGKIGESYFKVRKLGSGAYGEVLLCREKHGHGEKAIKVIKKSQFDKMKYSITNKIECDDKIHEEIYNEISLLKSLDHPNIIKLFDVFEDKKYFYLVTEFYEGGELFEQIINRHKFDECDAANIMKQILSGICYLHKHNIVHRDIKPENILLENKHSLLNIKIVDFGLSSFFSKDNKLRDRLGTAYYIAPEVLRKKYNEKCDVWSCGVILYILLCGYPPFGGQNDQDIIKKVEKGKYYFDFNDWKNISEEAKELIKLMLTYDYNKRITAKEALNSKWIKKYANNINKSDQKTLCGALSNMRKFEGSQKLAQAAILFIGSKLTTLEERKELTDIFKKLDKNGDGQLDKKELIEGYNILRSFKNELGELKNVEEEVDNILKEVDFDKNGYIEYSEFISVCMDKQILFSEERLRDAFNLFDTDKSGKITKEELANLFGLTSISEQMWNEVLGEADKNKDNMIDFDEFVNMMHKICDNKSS

Regarding `COc1ccccc1-c1ccc(CNC(=O)C(CN2CCN(C)CC2)c2ccccc2)cc1` (stereo not given), the growth inhibition is 4% in assay [1] and 90% (active) in assay [4]. The inhibition in assay [2] is 3%; in assay [3] it was 2%. Also, the result in assay [5], in assay [6], in assay [7] and in assay [8] was inactive.

For the molecule `Cc1nc(-c2cccc(Nc3nccc(NCC(O)c4cccc(C(F)(F)F)c4)n3)c2)cs1` (stereo not given), the results for the growth inhibition in assay [1] and in assay [4] were 99% (active) and 100% (active), respectively. Also, the inhibition in assay [2] is 14%; in assay [3], 0%. For the same molecule, the outcome in assay [5], in assay [6], in assay [7] and in assay [8] was inactive.

As to `Cc1cc(-c2ccc3occ(CCN)c3c2)cnc1N`, the figures for the growth inhibition in assay [1] and in assay [4] were 56% (active) and 92% (active), respectively. Further, the values for the inhibition in assay [2] and in assay [3] were -5% and -2%, respectively. For the same molecule, the result in assay [5], in assay [6], in assay [7] and in assay [8] was inactive.

As for `O=C(c1cccc(-c2noc(C(F)(F)F)n2)c1)N1CCN(C(=O)c2ccc3cc[nH]c3c2)CC1`, the results for the growth inhibition in assay [1] and in assay [4] were 85% (active) and 94% (active), respectively. Moreover, the inhibition in assay [2] was 15%; in assay [3] it was -3%. In addition, the result in assay [5], in assay [6], in assay [7] and in assay [8] was inactive.

Take `COc1cc(NC2=NS(=O)(=O)c3cc(Cl)ccc3N2C)cc(OC)c1OC`: the growth inhibition was 100% (active) in assay [1] and 101% (active) in assay [4]. Further, the inhibition in assay [2] is -6%; in assay [3], -2%. Also, the outcome in assay [5], in assay [6], in assay [7] and in assay [8] was inactive.

On to `O=C(Nc1ccc(Cl)cc1Cl)N[C@H]1CCN(CCCCCNC(=O)[C@@H]2C[C@H]2c2ccc(Cl)c(Cl)c2)C1`, for which the growth inhibition in assay [1] was 0%; in assay [4], 94% (active). The inhibition in assay [2] is 37%; in assay [3] it was 2%. For the same molecule, the outcome in assay [5], in assay [6], in assay [7] and in assay [8] was inactive.

With `O=C(NCCc1ccc(Cl)c(Cl)c1)[C@@H]1CCCN1C(=O)c1ccc(O)c(-c2cccc(C(F)(F)F)c2)c1`, the growth inhibition in assay [1] is 82% (active); in assay [4] it was 97% (active). Moreover, the inhibition in assay [2] is 0%; in assay [3], -7%. The outcome in assay [5], in assay [6], in assay [7] and in assay [8] was inactive.

As to `CC(Cc1ccc(NC(=O)c2ccc(CC(C)NCc3ccc(Cl)cc3)cc2)cc1)NCCc1cccc(Cl)c1` (stereo not given), the growth inhibition was 75% (active) in assay [1] and 101% (active) in assay [4]. For the same molecule, the inhibition was 95% (active) in assay [2] and -5% in assay [3]. The outcome in assay [5], in assay [6], in assay [7] and in assay [8] was inactive.

On to `CCOc1cc(Br)c(C(C)NC(=O)c2cccc(OC)c2)cc1OCC` (stereo not given), for which the growth inhibition in assay [1] is 37%; in assay [4], 90% (active). Also, the figures for the inhibition in assay [2] and in assay [3] were -1% and 3%, respectively. Further, the outcome in assay [5], in assay [6], in assay [7] and in assay [8] was inactive.

Consider `COc1ccc2c(C)cc(NCCCN(C)C)nc2c1`, for which the growth inhibition was 19% in assay [1] and 95% (active) in assay [4]. Besides, the inhibition in assay [2] is 10%; in assay [3] it was 3%. Besides, the outcome in assay [5], in assay [6], in assay [7] and in assay [8] was inactive.

For `COc1ccc(CNCc2ccc(-c3ccc(-c4nc5ccccc5[nH]4)cc3)cc2)cc1`, the growth inhibition in assay [1] is 89% (active); in assay [4], 103% (active). Also, the inhibition in assay [2] is 63% (active); in assay [3] it was -4%. In addition, the result in assay [5], in assay [6], in assay [7] and in assay [8] was inactive.

On to `COc1ccc(NC(=O)[C@H](CC(C)C)Nc2ccnc(NCCc3ccc(F)cc3)n2)cc1`, for which the growth inhibition was 22% in assay [1] and 86% (active) in assay [4]. The inhibition in assay [2] is -6%; in assay [3], -2%. The outcome in assay [5], in assay [6], in assay [7] and in assay [8] was inactive.

With `CC1=C(C(=O)OC(C)C)C(c2ccccc2Cl)C2=C(CC(c3ccccc3)CC2=O)N1` (stereo not given), the growth inhibition is 84% (active) in assay [1] and 93% (active) in assay [4]. In addition, the inhibition was 15% in assay [2] and 1% in assay [3]. Besides, the result in assay [5], in assay [6], in assay [7] and in assay [8] was inactive.

With `COc1ccc(CN2CCC(N3CCc4cc(NC(=O)c5cc(C)on5)ccc43)C2)cc1Cl` (stereo not given), the growth inhibition in assay [1] was 91% (active); in assay [4] it was 94% (active). For the same molecule, the inhibition in assay [2] is 15%; in assay [3], 2%. The outcome in assay [5], in assay [6], in assay [7] and in assay [8] was inactive.

Take `CC(C)C(=O)NC(c1ccc(N(C)C)cc1)c1cc(Cl)c2cccnc2c1O` (stereo not given): the growth inhibition is 64% (active) in assay [1] and 87% (active) in assay [4]. For the same molecule, the values for the inhibition in assay [2] and in assay [3] were 61% (active) and 2%, respectively. Also, the result in assay [5], in assay [6], in assay [7] and in assay [8] was inactive.

Turning to `O=C(O)Cc1ccc(-c2c[nH]c3ncc(-c4cccc5ncccc45)cc23)cc1`, the growth inhibition in assay [1] is 0%; in assay [4], 95% (active). The inhibition was 7% in assay [2] and 1% in assay [3]. For the same molecule, the outcome in assay [5], in assay [6], in assay [7] and in assay [8] was inactive.

Regarding `O=C(NCCN1CCC(NC(=O)c2ccc(-c3ccccn3)s2)CC1)c1ccc(Cl)c(Cl)c1`, the figures for the growth inhibition in assay [1] and in assay [4] were 48% and 97% (active), respectively. For the same molecule, the inhibition is 24% in assay [2] and -5% in assay [3]. Also, the result in assay [5], in assay [6], in assay [7] and in assay [8] was inactive.

As for `COc1cccc(Nc2nccc(NCC(O)c3cccc(C(F)(F)F)c3)n2)c1` (stereo not given), the growth inhibition was 27% in assay [1] and 96% (active) in assay [4]. Moreover, the inhibition was 6% in assay [2] and -4% in assay [3]. In addition, the result in assay [5], in assay [6], in assay [7] and in assay [8] was inactive.

With `COc1ccccc1C1CCN(C2CCC(NC(=O)/C=C/c3ccc(C(F)(F)F)cc3F)CC2)CC1` (stereo not given), the results for the growth inhibition in assay [1] and in assay [4] were 2% and 95% (active), respectively. The inhibition in assay [2] was 63% (active); in assay [3], 2%. Moreover, the outcome in assay [5], in assay [6], in assay [7] and in assay [8] was inactive.

Consider `CCOc1ccc(NC(=O)c2cn3nc(-c4ccc(OCC)cc4)cc3nc2C2CCNCC2)cc1`, for which the figures for the growth inhibition in assay [1] and in assay [4] were 39% and 102% (active), respectively. The inhibition in assay [2] was 36%; in assay [3], -11%. In addition, the result in assay [5], in assay [6], in assay [7] and in assay [8] was inactive.
